Results filed as inconclusive are left out. Where a call stands in place of a potency, no number is given. Calls of active or inactive are those of the source. Calls come from the whole dose curve; as a rule, active = well fitted activation curve with a large enough effect; inconclusive = small, poorly fitted or top-dose-only effect; inactive = no such curve, though single readings can be large or run the other way.
Assay: qHTS assay for re-activators of p53 using a Luc reporter: Hit Validation with no p53 Expressed
How it was run: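 Counter-screen of primary hits in a cell line not transfected with p53, in Opti-MEM with 10% FBS; compounds at several concentrations (10 mM stock, 1:5; top 46.1 µM in well), 24 h at 37 deg C, 5% CO2. Luminescence read after 10 min with Amplite reagent.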
Potency is the fitted concentration of half-maximal effect.

COc1ccc(-c2nc(-c3ccc(NC(=O)c4ccncc4)cc3)no2)cc1OC
Potency: inactive

CS(=O)(=O)N1CCC(C(=O)Nc2cc(Cl)c(Cl)cc2Cl)CC1
Potency: inactive

Cc1cccc(NC(=O)c2cnc3ccccn3c2=O)c1
Potency: inactive

O=C(N/N=C/c1cn(-c2ccccc2)nc1-c1cc2ccccc2o1)c1ccccc1Br
Potency: inactive

C/C(=N/NC(=O)c1ccc2c(c1)OCO2)c1ccc(NC(=O)C(F)(F)F)cc1
Potency: inactive

COc1cccc(C(=O)Nc2ccc(NC(=O)C(C)(C)C)cn2)c1
Potency: 461 nM (active)

CCOc1ccc(NC(=O)C(c2ccccn2)N(C(=O)CCl)c2ccc(OC)cc2)cc1 (stereo not drawn)
Potency: inactive

C/C(=N\NC(=S)NC1CCCCC1)c1ccccc1
Potency: inactive

O=C(NNC(=O)c1cccnc1SCc1cccc([N+](=O)[O-])c1)c1ccccn1
Potency: inactive

O=C(/C=C/c1ccco1)Nc1ccc2nn(-c3ccccc3)nc2c1
Potency: inactive

Cc1cc(/C=N/Nc2ncnc(N)c2[N+](=O)[O-])c(C)n1-c1ccccc1
Potency: inactive

Cc1ccc(C)c(/C=C/C(=O)c2ccccc(=O)c2O)c1
Potency: inactive

Cc1ccc(NC(=O)c2cc(C)n(-c3ccccc3)c2C)cc1
Potency: inactive

c1ccc(Oc2cc(-n3cncn3)ncn2)cc1
Potency: inactive

Cc1ccnc(NC(=O)CCC2CCCCC2)c1
Potency: inactive

Fc1ccccc1/C=C/c1ccc2ccccc2n1
Potency: inactive

Cc1ccc(NC2=C(Cl)C(=O)c3ccccc3C2=O)cc1
Potency: inactive

Cc1cccnc1NC(=O)/C=C/c1ccc2c(c1)OCO2
Potency: inactive

CCC(Sc1nc2ccccc2c(=O)n1CCN1CCOCC1)C(=O)NCc1cccnc1 (stereo not drawn)
Potency: inactive

Cc1ccc(C(=O)NCC(=O)N2CCCCCC2)cc1
Potency: inactive

CC(C)(C)Nc1ncnc2c1cnn2-c1ccccc1
Potency: inactive

O=C(/C=C/Nc1ccc(F)cc1F)c1cccs1
Potency: inactive

Cc1ccc(S(=O)(=O)NCC(=O)NCC(=O)N2CCC(C)CC2)cc1
Potency: inactive

COc1ccc(-c2nnc(-c3ccc(Br)o3)o2)cc1OC
Potency: inactive

CC(=O)NC(=S)Nc1ccc(NC(=O)c2cccs2)cc1
Potency: inactive

Cc1ccc(NC(=O)c2ccc(OC(=O)COc3ccc(Cl)c(C)c3)cc2)cc1
Potency: inactive

O=c1cc(-c2ccc3c(c2)OCCO3)oc2ccc(Cl)cc12
Potency: inactive

O=C(Nc1ccc(CN2CCOCC2)cc1)c1cc2ccccn2n1
Potency: inactive

Cc1cc(Oc2ccccc2)nc(-c2ccccc2O)n1
Potency: inactive

CCC(=O)Nc1cccc(NC(=S)NC(=O)c2ccc(Cl)cc2)c1
Potency: inactive

COCCSc1nnc(NC(=O)CCS(=O)(=O)c2ccccc2)s1
Potency: inactive

CCn1c(C)nc2cc(C(=O)NNC(=O)c3ccc(C)cc3)ccc21
Potency: inactive

CCCCc1ccc(NC(=S)Nc2ccc(Nc3ccc(OC)cc3)cc2)cc1
Potency: inactive

COc1ccc(C(C#N)N2N=C(c3ccccc3)CC2c2ccccc2)cc1OC (stereo not drawn)
Potency: inactive

O=c1sc(/C=N/Nc2ccccc2)c(Cl)n1Cc1ccccc1
Potency: inactive

CCOc1cccc(-c2c(C(=O)N/N=C(\C)c3ccccn3)nnn2-c2nonc2N)c1
Potency: inactive

CCCCOC(=O)c1ccc(NC(=O)CSc2nncn2C)cc1
Potency: inactive

COCc1[nH]nc2c1C(c1cccc(OC)c1)C(C#N)=C(N)O2 (stereo not drawn)
Potency: inactive

O=C(NCc1ccc(-c2nc3ccccc3s2)cc1)c1cc2ccccc2o1
Potency: inactive

O=C(N/N=C(\c1ccccc1)c1ccccn1)c1ccccc1Cl
Potency: inactive

CCN(CC)CCn1c(SCC(=O)Nc2ccc3c(c2)CCC3)nc2ccccc2c1=O
Potency: 8200 nM (active)

Cc1ccc(C)n1-c1sc2c(c1C(=O)O)CCCC2
Potency: inactive

NC(=NCc1ccccc1)c1cccc([N+](=O)[O-])c1
Potency: inactive

CC(C)(C)NC(=O)C(c1ccc(Cl)cc1)N(CCO)C(=O)c1snc(C(N)=O)c1N (stereo not drawn)
Potency: inactive

O=C(c1cnn(-c2ccccc2)c1)c1ccccc1O
Potency: inactive

O=C(NCCOc1ccccc1F)c1cc(F)c(F)cc1Cl
Potency: inactive

CSCCC(NC(=O)c1ccc(Cl)cc1Cl)C(=O)N1CC(C)OC(C)C1 (stereo not drawn)
Potency: inactive

CCOC(=O)CC(=O)Nc1ccc(C(=O)OCC)cc1
Potency: inactive

Cc1cc(C)c2nc(NNC(=O)c3ccc(S(=O)(=O)N4CCCC(C)C4)cc3)sc2c1 (stereo not drawn)
Potency: inactive

C/C(=N\OCC(=O)NC12CC3CC(CC(C3)C1)C2)c1cc2ccccc2o1
Potency: inactive

CCCCCNC(=O)N[C@H](C(=O)O)C(C)C
Potency: inactive

COc1cccc(C(=O)c2sc(NC(C)C)nc2N)c1
Potency: inactive

Cc1ccccc1CSc1ncc(C#N)c(N)n1
Potency: inactive

CCOC(=O)N(Cc1ccccc1)C(C(=O)O)C(C(=O)O)N(Cc1ccccc1)C(=O)OCC (stereo not drawn)
Potency: inactive

C=CCn1c(C)cc(C(=O)COC(=O)c2ccc(N)c([N+](=O)[O-])c2)c1C
Potency: inactive

CCOC(=O)c1ccc2ncc(C(=O)OCC)c(NCc3ccco3)c2c1
Potency: inactive

CC(C)c1ccc(OCC(=O)NC(C)c2ccccc2)cc1 (stereo not drawn)
Potency: inactive

c1ccc2nc(-c3ccc(N4CCOCC4)cc3)ccc2c1
Potency: inactive

Clc1ccc(OCc2nc(-c3ccccn3)n[nH]2)cc1
Potency: inactive

O=C(NNc1c2ccccc2nc2ccccc12)c1ccc(O)cc1
Potency: inactive

O=C(C1CCCN1S(=O)(=O)c1ccc(Cl)cc1)N1CCOCC1 (stereo not drawn)
Potency: inactive

CC(C)(C)c1ccc(/C=N/Nc2ccc(C(=O)O)cc2)cc1
Potency: inactive

COc1ccc(-c2cc(C(F)(F)F)nc(-n3ccnc3C)n2)cc1
Potency: inactive

CCCCCc1nnc(NC(=O)C2CCCO2)s1 (stereo not drawn)
Potency: inactive

CCN(CC)c1ccc(CNc2ccc(Br)cn2)cc1
Potency: inactive

O=C(NCC1CCCO1)c1ccc(NC(=O)c2cccc([N+](=O)[O-])c2)cc1 (stereo not drawn)
Potency: inactive

CN(C)C(=O)c1ccc2c(c1[N+](=O)[O-])C(=O)c1ccccc1C2=O
Potency: inactive

Cc1ccc(NC(=S)NC(=O)c2cccs2)cc1F
Potency: inactive

O=C(Nc1ccccc1Br)c1ccc(OC(=S)N2CCOCC2)cc1
Potency: inactive

COCCCN=C(c1ccco1)n1c(=S)nc(-c2ccco2)n(CCCOC)c1=S
Potency: inactive

COc1ccc(C2=NN(C(C#N)c3ccc(OC)cc3)C(c3ccccc3)C2)cc1 (stereo not drawn)
Potency: inactive

COc1cc(C2=NOC(C(=O)NCc3ccc(F)cc3)C2)cc(OC)c1OC (stereo not drawn)
Potency: inactive

CCc1ccc(-n2cc(-c3ccc([N+](=O)[O-])cc3)[nH]c2=S)cc1
Potency: inactive

CCc1ccc2[nH]c(=O)c(CN(CCN3CCCC3)C(=O)NC3CCCCC3)cc2c1
Potency: inactive

C/C(=C\COc1ccc2ccc(=O)oc2c1)CC[C@@H](O)C(C)(C)O
Potency: inactive

O=C(NCCCc1ccccc1)c1cc(COc2c(F)cccc2F)on1
Potency: inactive

COc1cc(NC(=O)C(C)C)ccc1NC(=O)c1ccco1
Potency: inactive

COc1ccc(CC(=O)Nc2ccc(C(=O)Nc3ccccc3C(=O)O)cc2)cc1OC
Potency: inactive

CCn1c(=O)c2ccccc2n(Cc2ccccc2C)c1=O
Potency: inactive

CS(=O)(=O)c1ccc2nc(NC(=O)CCNC(=O)c3ccccc3Cl)sc2c1
Potency: inactive

N/C(=N\c1nc2ccccc2o1)NC(=O)c1ccc(F)cc1
Potency: inactive

Cn1c(Cc2cccs2)nnc1SCc1nc2ccccc2[nH]1
Potency: inactive

Cc1ccsc1/C=C1\CCc2ccccc2C1=O
Potency: inactive

CCN1CCN(Cc2ccc(NC(=O)Nc3ccccc3)cc2)CC1
Potency: inactive

Cc1ccc(S(=O)(=O)NCC(=O)N2CCc3ccccc3C2)cc1
Potency: inactive

CCOc1cc(S(=O)(=O)NC2CCCCCC2)ccc1F
Potency: inactive

COc1ccccc1-c1cc(C(=O)Nc2cc(C)on2)no1
Potency: inactive

C#CCn1c(=NC(=O)c2cccs2)sc2cccc(OCC)c21
Potency: inactive

CCOc1ccc(OCCSc2nc3ccccc3n2CC(=O)O)cc1
Potency: inactive

Clc1ccc(Nc2nc(-c3cccs3)cs2)nc1
Potency: inactive

Cc1ccc2nc(N3C(=O)C(O)=C(C(=O)c4ccc(C)o4)C3c3ccco3)sc2c1 (stereo not drawn)
Potency: inactive

Cc1ccc(NC(CC(=O)c2ccccc2)c2ccc(F)cc2)cc1 (stereo not drawn)
Potency: inactive

COc1ccc(-c2nsc3c(N4CCCC4)ncnc23)cc1
Potency: inactive

Cc1cc(C)nc(CC(N)=O)n1
Potency: inactive

Cc1cccnc1NC(=O)c1ccc([N+](=O)[O-])o1
Potency: inactive

O=C(c1cccs1)c1coc2ccc(O)cc12
Potency: inactive

Cc1cc(C(=O)Cn2nnc3ccccc3c2=O)c(C)n1Cc1cccs1
Potency: inactive

Cc1cc(NC(=O)c2ccc3nccnc3c2)ccc1Br
Potency: inactive

Cc1ccccc1Cn1nnc(-c2cccc(C(=O)O)c2)n1
Potency: inactive

Cc1ccc(S(=O)(=O)NCCOc2nc(N(C)C)nc(N3CCOCC3)n2)cc1
Potency: inactive

C=Cc1ccc(Cn2c(=O)n(CCCOC)c(=O)c3sccc32)cc1
Potency: inactive

Oc1cccc2c(NC(=S)Nc3ccc(OC(F)F)cc3)cccc12
Potency: inactive

CCOC(=O)N1CCN(S(=O)(=O)c2ccc(C(=O)NNc3nc4c(C)cc(C)cc4s3)cc2)CC1
Potency: inactive

CSC1=NCCN1C(=O)c1ccc(Br)o1
Potency: inactive

COc1ccc(-c2coc3cc(O[C@@H]4O[C@H](CO)[C@@H](O)[C@H](O)[C@H]4O)ccc3c2=O)cc1
Potency: inactive

O=C(CSc1ccccc1)Nc1ccc(-c2nc3ccccc3[nH]2)cc1
Potency: inactive

O=C(CNc1ccccc1)N/N=C/c1c[nH]c2ccccc12
Potency: inactive

Cc1csc(NC(=O)/C=C/c2ccc(C)o2)n1
Potency: inactive

O=C(CCN1C(=O)NC2(CCCC2)C1=O)Nc1ccc(-c2nc3ccccc3s2)cc1
Potency: 2310 nM (active)

O=C(O)C1CC(=O)N(c2ccc(Br)cc2)C1 (stereo not drawn)
Potency: inactive

CCOC(=O)N1CCN(S(=O)(=O)c2ccc(C(=O)NNc3nc4cc(C)cc(C)c4s3)cc2)CC1
Potency: inactive

Cc1ccc(C)c(C(=O)COC(=O)c2n[nH]c3ccccc23)c1
Potency: inactive

CCCN(C(=O)c1cccc(S(=O)(=O)N2CCCc3ccccc32)c1)C1CCS(=O)(=O)C1 (stereo not drawn)
Potency: inactive

Reference: PubChem BioAssay AID624331 (National Center for Advancing Translational Sciences (NCATS), 2012)
